Screens as filed in PubChem.
An excerpt weighted towards active compounds, which were near 5.1% of everything screened.
GRIN3A LBD mod: NR3A (human) ligand-binding domain modulation; Tm shift relative to glycine control, % at 25 µM; 340,000 compounds, 2.5% hits; NR3A LBD differential scanning fluorimetry, Tm shift; 0% = protein alone, 100% = glycine-bound protein;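 active means melting temperature shift of at least 10% of the positive control shift, at one fixed dose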
ANO1 activ: activates or potentiates the mouse TMEM16A chloride channel; Q8BHY3; HEK293 TMEM16A/YFP-H148Q/I152L, iodide quench fluorescence; active compounds read low; B-score at 10 µM; 340,000 compounds, 0.3% hits;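 active means fluorescence-ratio B-score plate-corrected deviation score at least 3 library SD below zero, with starting fluorescence score within 5 deviations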;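 further: channel opened by trigger with iodide after compound preincubation; score built on the fluorescence ratio of max minus min over baseline; more negative score means more quench and so TMEM16A activation or potentiation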
Target sequence (Q8BHY3 whole entry, looked up): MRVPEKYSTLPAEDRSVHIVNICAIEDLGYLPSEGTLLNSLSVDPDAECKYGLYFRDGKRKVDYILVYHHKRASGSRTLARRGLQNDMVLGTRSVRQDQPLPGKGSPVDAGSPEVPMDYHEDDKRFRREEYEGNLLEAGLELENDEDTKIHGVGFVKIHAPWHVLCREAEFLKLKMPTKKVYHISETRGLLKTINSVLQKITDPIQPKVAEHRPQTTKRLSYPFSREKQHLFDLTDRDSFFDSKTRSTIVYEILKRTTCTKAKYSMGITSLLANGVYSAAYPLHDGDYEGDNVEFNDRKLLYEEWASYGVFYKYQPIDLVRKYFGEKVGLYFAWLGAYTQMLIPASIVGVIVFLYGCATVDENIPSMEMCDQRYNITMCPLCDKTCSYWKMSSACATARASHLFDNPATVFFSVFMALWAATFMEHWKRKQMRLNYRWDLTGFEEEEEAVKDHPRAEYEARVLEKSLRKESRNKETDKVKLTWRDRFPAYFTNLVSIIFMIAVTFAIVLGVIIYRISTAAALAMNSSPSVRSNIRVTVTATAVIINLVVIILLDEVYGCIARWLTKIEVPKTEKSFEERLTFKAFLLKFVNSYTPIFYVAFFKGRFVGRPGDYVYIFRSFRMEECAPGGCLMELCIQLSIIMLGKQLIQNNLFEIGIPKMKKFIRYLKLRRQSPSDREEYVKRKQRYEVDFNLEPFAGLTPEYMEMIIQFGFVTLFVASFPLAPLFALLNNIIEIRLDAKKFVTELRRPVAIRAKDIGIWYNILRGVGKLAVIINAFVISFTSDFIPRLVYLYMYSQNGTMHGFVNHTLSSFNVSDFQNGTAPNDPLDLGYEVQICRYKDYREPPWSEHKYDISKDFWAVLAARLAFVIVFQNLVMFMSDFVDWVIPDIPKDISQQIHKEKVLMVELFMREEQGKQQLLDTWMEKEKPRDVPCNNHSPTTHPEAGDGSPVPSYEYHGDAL
ANO1 block: mouse TMEM16A channel inhibition, primary screen; Q8BHY3; HEK293 TMEM16A/YFP iodide influx fluorescence, ionomycin; normalized B-score (activity score, 25-100; higher = stronger inhibition) at 10 µM; 310,000 compounds, 1.2% hits; AID 588511;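 active means ratio plate-corrected score three or more library SD toward inhibition, starting fluorescence score within five deviations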;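 further: score derived from kinetic fluorescence span divided by baseline fluorescence per well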
CRFR2-BP ag: agonists of human CRF-binding protein/CRF-R2 receptor complex; HEK293 CRF-R2/CRF-BP, calcium dye fluorescence (FLIPR); percent of saturating CRF peptide response; activation, % at 13.2 µM; 350,000 compounds, 0.46% hits; AID 588473;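 active means activation of at least 50%, plus an integration ratio under a set limit after plate pattern correction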
MPTP inh: blocks calcium-induced mitochondrial swelling; isolated mouse mitochondria, Ca2+ swelling absorbance, 30 min; inhibition, % at 10 µM; 360,000 compounds, 1.4% hits; AID 602449;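 active means inhibition of 50% or more, scaled per plate between neutral and stimulator controls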
CRFR2-BP antag: antagonists of CRF-binding protein/CRF-R2 receptor complex. HEK293 CRF-R2/CRF-BP, CRF-induced calcium fluorescence. inhibition, % at 11.8 µM. 350,000 compounds, 0.59% hits;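 active means inhibition of the ligand-induced calcium signal above about 50% at the single tested concentration, limit read from the data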
TMEM16A reconf: reconfirmed blocker of mouse TMEM16A calcium-activated chloride channel; shares compounds with ANO1 block; HEK293 TMEM16A/YFP-H148Q, iodide quench fluorescence; ionomycin added to raise cell calcium; inhibition, % at 10 µM; 2,300 compounds, 39% hits; AID 652189;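 active means mean duplicate percent inhibition, scaled so buffer wells are 0 and the reference blocker 100, over three buffer SD above buffer mean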
HEK293 Ca mobil: counter-screen for TMEM16A inhibitors: effect on calcium mobilization; shares compounds with ANO1 block; TMEM16A/YFP HEK293, Fluo4 calcium mobilization; calcium response (% of ionomycin), % at 10 µM; 2,300 compounds, 2% hits; AID 652231;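 active means duplicate-averaged calcium signal over 20% of the ionomycin maximum, relative to buffer baseline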;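 further: each well's signal is peak minus trough fluorescence divided by its pre-addition baseline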
YFP-HEK293 quench: acts in parental YFP-HEK293 cells lacking TMEM16A, counter-screen; shares compounds with ANO1 block; 2,300 tested, under 10 active; iodide YFP quench, ionomycin; YFP ratio F(max-min)/F0 at 10 µM; AID 652233;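 active means yellow fluorescent protein signal ratio exceeding the buffer control mean by over 5 SD of those controls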;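 further: ratio is mean of duplicate wells from kinetic YFP trace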
ClC-1 rat inh: rat ClC-1 inhibition, TMEM16A specificity screen; ratio percent, % at 10 µM; CHO ClC-1-YFP, iodide influx fluorescence quench; iodide control reads 0, buffer control 100; shares compounds with ANO1 block; 2,300 tested, under 10 active;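 active means duplicate-mean ratio percent above the mean of iodide-only control wells, which defines zero, plus 5 of their SD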;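 further: higher percent means stronger block of ClC-1 iodide influx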
A number is an active result; n = inactive; x = no result shown.

SMILES	GRIN3A LBD mod	ANO1 activ	ANO1 block	CRFR2-BP ag	MPTP inh	CRFR2-BP antag	TMEM16A reconf	HEK293 Ca mobil	YFP-HEK293 quench	ClC-1 rat inh
COc1cccc(CNC(=O)N2CCN(S(=O)(=O)c3ccc(C)cc3)CC2)c1	n	n	n	n	n	n	x	x	x	x
O=C(COc1ccc(Br)cc1Br)NNC(=O)c1cccs1	n	n	n	n	n	n	x	x	x	x
O=[N+]([O-])c1cc(C(F)(F)F)ccc1NCCc1c[nH]c2ccc(O)cc12	28.8	n	25	n	n	n	n	n	n	n
CN(C)CCOc1ccc(C(C)(C)c2ccccc2)cc1	n	n	n	n	n	n	x	x	x	x
Cn1c(SCC(=O)N2CCN(c3ccccc3)CC2)nnc1-c1c[nH]c2ccccc12	n	n	100	n	n	n	21.0%	n	n	n
COc1cc(/C=C(/C(=O)c2cccs2)c2nc3ccccc3[nH]2)ccc1O	n	n	n	n	n	n	x	x	x	x
COc1ccc(N2CC(O)=C(c3n(C)c4ccccc4[n+]3C)C2=N)cc1	n	n	25	n	n	n	n	n	n	n
CCOC(=O)C1(Cc2ccccc2Cl)CCN(Cc2csc(C(C)=O)c2)CC1	n	n	25	n	n	n	n	n	n	n
COc1ccc(NC2CCCN(C(=O)c3ccc(C(C)=O)cc3)C2)cc1 (configuration not stated)	n	n	n	n	n	n	x	x	x	x
O=C(Nn1c(O)c(C=C2N=c3ccccc3=N2)sc1=S)c1cccc(Cl)c1	28.9	n	25	n	n	n	n	n	n	n
O=C(Nc1ccc(Nc2ccncc2)cc1)c1ccc(Nc2ccnc3ccc([N+](=O)[O-])cc23)cc1[N+](=O)[O-]	n	n	25	n	n	n	n	n	n	n
COc1ccccc1N1CCN(C(=O)COc2ccc(C)cc2Br)CC1	n	n	100	n	n	n	n	22.5%	n	n
Cc1cc(Cl)ccc1OCCCC(=O)Nc1cccnc1	n	n	25	n	n	n	22.0%	n	n	n
CC(NS(=O)(=O)c1ccc(N)cc1)C1CC2CCC1C2 (configuration not stated)	n	n	n	n	n	n	x	x	x	x
COc1ccc(C(=O)N/N=C/c2ccc(N(C)c3ccccc3)cc2)cc1	n	n	25	n	n	n	n	n	n	n
Cn1c(=O)c2c(nc(N3CCCCCC3)n2Cc2cccc3ccccc23)n(C)c1=O	n	n	100	n	n	n	n	n	n	n
CCOc1ccc(OCc2ccc(C(=O)N3N=C(C(F)F)CC3(O)C(F)F)o2)cc1 (configuration not stated)	n	n	25	n	n	n	n	n	n	n
Cc1ccc(S(=O)(=O)Nc2nc3ccccc3nc2NCc2ccc3c(c2)OCO3)cc1C	n	n	n	n	n	n	x	x	x	x
CCN(C(=O)C1CCCN(c2ncnc3c2nc2n3CCCCC2)C1)c1cccc(Cl)c1 (configuration not stated)	n	n	25	n	n	n	n	n	n	n
